# Measurements from PubChem BioAssay (NCATS).
# “And” between values parts separate entries of the source, which are not always exact repeats. Equal values may be shown once. Unmarked numbers belong to inactive results. Inconclusive results are not listed. A call without a number means that no potency is given here. The source made the active and inactive calls. Unless noted, the call rests on the fitted dose curve; in most records, active means well fitted curve in either direction with a large enough effect (not every such curve was filed as active); inconclusive means small, poorly fitted or top-dose-only effect, or another doubt; inactive means flat fitted curve, though single readings scatter.
# Legend:
# [1] = AP1 Signaling Pathway (AID 357); conditions: ME-180 AP-1-bla reporter, EGF-induced, beta-lactamase ratio, 5 h
# Procedure, shortened: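 AP-1-bla ME-180 cells with beta-lactamase reporter under AP-1 response element, stimulated with EC50 EGF; compounds titrated, 5 hours at 37 degrees Celsius. CCF4 read at 460/530 nm ratio; positive and negative modulators judged by AC50.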
# [2] = molecular target: Cytochrome P450 1A2 (Homo sapiens) (UniProt P05177); experiment: p450-cyp1a2 (AID 410; calls by dose curve; further: potency means the concentration at half of the fitted maximal effect)
# Procedure, shortened: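 20nM CYP1A2, 100uM Luciferin-ME (=Km), 100mM KPO4; cpd 10 min RT; +NADPH regen, 60 min RT; stop/detect 20 min; luminescence. Normalized to furafylline 57 uM = full inhibition.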
# [3] = NFAT Signaling Pathway (AID 444); conditions: Jurkat NFAT-bla M1, carbachol, beta-lactamase ratio, 5 h;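 further: carbachol stimulus at about its EC50 of 1 µM final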
# Procedure, shortened: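 Jurkat cells with NFAT-driven β-lactamase reporter and co-expressed M1 receptor, stimulated with carbachol (final 1 uM, ~EC50), compound titration, 5 h at 37 °C. CCF4 loaded 1 h at RT; 460/530 nm ratio gave %activity and AC50.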
# [4] = Stat Signaling Pathway (AID 446); conditions: ME-180 SIE beta-lactamase reporter, IL-6 stimulated, 5 h;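 further: ME-180 cervical cancer cells given 40 pM IL-6 alongside compound; SIE-controlled beta-lactamase reporter measured as 460/530 nm FRET emission ratio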
# Procedure, shortened: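 Emission at 460 and 530 nm (excitation 405 nm) reports SIE-controlled beta-lactamase in ME-180 cells. Cells received compound with 40 pM IL-6 for 5 hrs at 37 C; data scaled between 300 pM IL-6 and 125 nM JAK-inhibitor controls.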
# [5] = molecular target: Glucocorticoid receptor (Homo sapiens) (UniProt P04150); experiment: GR-GFP Redistribution (AID 450;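 active means compounds whose dose series gives a full or clear partial fitted curve of increased nuclear translocation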; further: potency means the concentration at half of the fitted maximal effect); conditions: U2OS GR-GFP nuclear translocation, laser cytometry, 2 h
# [6] = molecular target: Glucocorticoid receptor (Homo sapiens) (UniProt P04150); experiment: GR-EFC Redistribution (AID 451; calls by dose curve; further: potency means the concentration at half of the fitted maximal effect); conditions: CHO-K1 GR-EFC translocation, beta-gal luminescence, 2 h
# Procedure, shortened: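 CHO-K1 cells expressing nuclear EA and GR-ED fragments of b-gal; compounds titrated up to 46 uM final, 2 h at 37 C. GR nuclear translocation read as complemented b-gal luminescence after 1 h RT detection.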
# [7] = molecular target: 3',5'-cyclic-AMP phosphodiesterase 4B (Homo sapiens) (UniProt Q07343); experiment: qHTS Assay for Inhibitors of PDE-IV (AID 607; active means well fitted activation curve with a large enough effect in the main read-out, with a control signal flat, not every such curve was filed as active)
# Procedure, shortened: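 The readout is membrane depolarisation from a cAMP-sensing CNG channel, detected with a potential dye at ex 535/em 590. Cells were HEK293-derived (endogenous PDE-IV) at 1000 cells/well, titrated up to 22.9 uM final.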
# [8] = molecular target: Cytochrome P450 2C9 (Homo sapiens) (UniProt P11712); experiment: qHTS Assay for Inhibitors and Substrates of Cytochrome P450 2C9 (AID 883; active means well fitted curve in the direction sought with a large enough effect; an effect the other way counts as inactive or inconclusive; further: nearly all actives have a fitted effect of over 60% in size)
# Procedure, shortened: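 Signal: luciferase luminescence reporting luciferin produced by CYP2C9. Conditions: 10nM enzyme, Luciferin-H 100uM at KM, 25mM KPO4, 37C, 60 min NADPH-driven reaction. Reference: 57uM sulphaphenazole as 100% inhibition.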
# [9] = molecular target: Cytochrome P450 2D6 (Homo sapiens) (UniProt P10635); experiment: qHTS Assay for Inhibitors and Substrates of Cytochrome P450 2D6 (AID 891; active means well fitted curve in the direction sought with a large enough effect; an effect the other way counts as inactive or inconclusive;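 further: luciferin methyl ether substrate demethylated by CYP2D6 with NADPH regeneration; nearly all actives have a fitted effect of over 60% in size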)
# Procedure, shortened: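 Luminescent read-out of luciferin formed by 5 nM human CYP2D6 demethylating 30 uM Luciferin-ME EGE (Km level) over 60 min at room temperature after NADPH regeneration addition. Data normalized to full inhibition by 1.43 uM quinidine.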
# [10] = molecular target: Cytochrome P450 2C19 (Homo sapiens) (UniProt P33261); experiment: qHTS Assay for Inhibitors and Substrates of Cytochrome P450 2C19 (AID 899; active means well fitted curve in the direction sought with a large enough effect; an effect the other way counts as inactive or inconclusive; further: nearly all actives have a fitted effect of over 60% in size)
# Procedure, shortened: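 Signal comes from luciferase acting on luciferin released by CYP2C19-mediated hydroxylation of Luciferin-H EGE, 10uM (KM). Assay mix: 5nM enzyme, 50mM KPO4; 60 min at 37C with NADPH regeneration. Data normalized against 57uM ketoconazole.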
# [11] = molecular target: Mitogen-activated protein kinase 10 (Mus musculus) (UniProt Q61831); experiment: JNK3 AlphaScreen Assay (AID 530);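 further: kinase came from lysate of stimulated human HepG2 cells; signal reports phosphorylation of biotinylated GST-cJun 1-79 at Ser73 with 10 µM ATP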
# Procedure, shortened: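 HepG2 lysate (IL-1b/TNFa pre-activated) + biotin-GST-cJun 1-79 + anti-pSer73 cJun; cpd titration, 15 min RT; ATP 10 uM start; Tris pH 7.6, MgCl2, DTT, vanadate; beads in EDTA buffer; AlphaScreen.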
# [12] = molecular target: Guanine nucleotide-binding protein G(i) subunit alpha-1 (Homo sapiens) (UniProt P63096); experiment: qHTS Assay for Inhibitors of RGS12 GoLoco Motif Activity (Green Fluorophore) (AID 879; active means well fitted curve in the direction sought with a large enough effect; an effect the other way counts as inactive or inconclusive;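 further: negative values mean loss of peptide binding seen as reduced polarization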)
# Procedure, shortened: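 A drop in FITC polarization marked displacement of the FITC-tagged RGS12 GoLoco peptide (10 nM) from Gαi1 (50 nM). Compounds were incubated 10 min at room temperature in Tris pH 7.5 buffer containing 150 mM NaCl, 0.1 mM GDP and 0.05% NP40; unlabeled peptide titration served as control.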
# [13] = molecular target: Cytochrome P450 3A4 (Homo sapiens) (UniProt P08684); experiment: qHTS Assay for Activators of Cytochrome P450 3A4 (AID 885; active means well fitted curve in the direction sought with a large enough effect; an effect the other way counts as inactive or inconclusive; further: nearly all actives have a fitted effect of over 65% in size)
# Procedure, shortened: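 Activators are scored by enhanced luminescence from CYP3A4 conversion of luciferin-PPXE (25uM, equal to KM) to luciferin, after 60 min at RT with an NADPH-regenerating system.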
# [14] = qHTS Assay for Identification of Small Molecule Antagonists for NFkB Signaling Pathway (AID 895; active means well fitted inhibition curve with a large enough effect in the signal ratio, with a control signal flat, not every such curve was filed as active; the % refers to the signal ratio; further: potency means the concentration at half of the fitted maximal effect)
# Procedure, shortened: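 ME-180 NFkB-bla cells (beta-lactamase under NFkB response element), plated overnight, treated with compound then 10 pM TNF alpha (about EC50) for 5 hrs at 37 C. LiveBLAzer FRET read at 460/530 nm emission, 405 nm excitation.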
# [15] = qHTS Assay for Identification of Small Molecule Agonists for Thrombopoietin (TPO) Signaling Pathway (AID 917; active means well fitted curve in the direction sought with a large enough effect; an effect the other way counts as inactive or inconclusive)
# Procedure, shortened: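 Cell-based luciferase reporter screen. Mouse Ba/F3 line stably expressing human TPO receptor; IL-3 removed overnight before plating. Co-treatment with compound and EC50 TPO (26 pM), 24 hrs at 37 C, then luminescence.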
# [16] = molecular target: Muscarinic acetylcholine receptor M1 (Rattus norvegicus) (UniProt P08482); experiment: qHTS Assay for Antagonists of Acetylcholine Muscarinic M1 Receptor: Measurement of IP-One Response (AID 944; active means well fitted curve in the direction sought with a large enough effect; an effect the other way counts as inactive or inconclusive; further: nearly all actives have a fitted effect of over 75% in size)
# Procedure, shortened: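 Read-out: HTRF competition between d2-IP1 and Eu-cryptate anti-IP1 antibody, emission 620 and 665 nm. Stimulus was carbachol, EC80 (200 nM), for 30 min in M1-CHO cells (rat receptor), after 10 min compound pre-treatment.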
# [17] = molecular target: Pyruvate kinase (Leishmania mexicana) (UniProt Q27686); experiment: qHTS Validation Assay for Inhibitors of Leishmania Mexicana Pyruvate Kinase (AID 945; active means well fitted curve in the direction sought with a large enough effect; an effect the other way counts as inactive or inconclusive)
# Procedure, shortened: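 Read-out: luminescence from PKLight stop/detection reagent, data normalized to DMSO. Reaction: 0.2 nM E451W LmPYK, 0.5 mM PEP, 0.1 mM ADP, pH 7.2, 1 h room temperature.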
# [18] = molecular target: Pyruvate kinase PKM (Homo sapiens) (UniProt P14618); experiment: qHTS Assay for Activators of Human Muscle Pyruvate Kinase (AID 954; active means well fitted curve in the direction sought with a large enough effect, not every such curve was filed as active)
# Procedure, shortened: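 PKM2, human, >95% pure, 0.1 nM; PEP 0.5 mM (Km), ADP 0.1 mM; 50 mM imidazole pH 7.2, 50 mM KCl, 0.01% Tween 20, 0.05% BSA; 1 h RT; luciferase luminescence readout.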
# [19] = molecular target: Alpha-galactosidase A (Homo sapiens) (UniProt P06280); experiment: Counterscreen for Glucocerebrosidase Inhibitors: qHTS Assay for Human alpha-Galactosidase at pH 4.5 (AID 992; active means well fitted curve in the direction sought with a large enough effect; an effect the other way counts as inactive or inconclusive)
# Procedure, shortened: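 Fluorogenic 4-MU alpha-D-galactoside (80 uM) hydrolysis, 2 nM enzyme, pH 4.5 citrate buffer + 0.005% Tween-20; 20 min RT; NaOH/glycine pH 10 stop; Ex365/Em440. Compounds titrated 0.7 nM–77 uM; Hill-equation AC50.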
# [20] = molecular target: alpha-glucosidase (Oryza sativa, rice) (UniProt Q653V4); experiment: Counterscreen for Glucocerebrosidase Inhibitors: qHTS Assay for Rice alpha-Glucosidase at pH 5.0 (AID 997; active means well fitted curve in the direction sought with a large enough effect; an effect the other way counts as inactive or inconclusive)
# Procedure, shortened: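 Endpoint fluorogenic assay at pH 5.0: compounds (0.7 nM to 77 uM) titrated against 4 nM rice enzyme and 400 uM 4-MU-alpha-glucoside for 20 min at room temperature; NaOH/glycine stop, read ex 365/em 440 nm, Hill-fitted AC50.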
# [21] = at 7.69 µM (top of the series) unless noted
# Chain of Muscarinic acetylcholine receptor M1 (Rattus norvegicus) (P08482 whole entry, looked up): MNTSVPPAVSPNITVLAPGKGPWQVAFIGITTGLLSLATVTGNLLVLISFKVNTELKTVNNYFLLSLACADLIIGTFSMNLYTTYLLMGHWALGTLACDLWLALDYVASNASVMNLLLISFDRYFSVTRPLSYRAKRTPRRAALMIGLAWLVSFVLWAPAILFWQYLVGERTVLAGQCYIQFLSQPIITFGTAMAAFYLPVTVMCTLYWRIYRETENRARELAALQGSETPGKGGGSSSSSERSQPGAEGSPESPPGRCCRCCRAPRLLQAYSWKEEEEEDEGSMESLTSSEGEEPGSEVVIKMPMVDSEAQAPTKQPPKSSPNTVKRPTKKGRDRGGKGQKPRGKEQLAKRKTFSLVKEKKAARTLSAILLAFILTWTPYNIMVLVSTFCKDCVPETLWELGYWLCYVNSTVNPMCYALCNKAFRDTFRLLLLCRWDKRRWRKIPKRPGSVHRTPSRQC
# Chain of 3',5'-cyclic-AMP phosphodiesterase 4B (Homo sapiens) (Q07343 whole entry, looked up): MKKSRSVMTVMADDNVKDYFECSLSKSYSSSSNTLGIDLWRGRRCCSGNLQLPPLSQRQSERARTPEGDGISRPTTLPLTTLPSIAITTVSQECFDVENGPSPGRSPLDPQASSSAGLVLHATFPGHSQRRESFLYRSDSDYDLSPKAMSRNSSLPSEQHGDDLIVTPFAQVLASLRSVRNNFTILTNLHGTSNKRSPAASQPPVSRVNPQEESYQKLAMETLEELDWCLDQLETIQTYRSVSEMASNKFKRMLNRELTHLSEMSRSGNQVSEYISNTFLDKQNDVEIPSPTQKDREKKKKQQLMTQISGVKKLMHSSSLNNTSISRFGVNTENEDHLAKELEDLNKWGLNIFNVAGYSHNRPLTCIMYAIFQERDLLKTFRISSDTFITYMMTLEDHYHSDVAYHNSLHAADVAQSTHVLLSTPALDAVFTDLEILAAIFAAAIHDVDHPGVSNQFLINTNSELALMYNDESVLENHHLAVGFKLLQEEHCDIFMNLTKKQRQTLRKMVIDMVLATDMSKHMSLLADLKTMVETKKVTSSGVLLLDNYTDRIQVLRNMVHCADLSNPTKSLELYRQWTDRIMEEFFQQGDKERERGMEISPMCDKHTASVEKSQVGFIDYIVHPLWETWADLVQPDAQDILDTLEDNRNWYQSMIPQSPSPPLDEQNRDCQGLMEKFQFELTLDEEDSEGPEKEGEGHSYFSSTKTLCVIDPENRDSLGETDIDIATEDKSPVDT
# Chain of Glucocorticoid receptor (Homo sapiens) (P04150 whole entry, looked up, the tested form may be a part): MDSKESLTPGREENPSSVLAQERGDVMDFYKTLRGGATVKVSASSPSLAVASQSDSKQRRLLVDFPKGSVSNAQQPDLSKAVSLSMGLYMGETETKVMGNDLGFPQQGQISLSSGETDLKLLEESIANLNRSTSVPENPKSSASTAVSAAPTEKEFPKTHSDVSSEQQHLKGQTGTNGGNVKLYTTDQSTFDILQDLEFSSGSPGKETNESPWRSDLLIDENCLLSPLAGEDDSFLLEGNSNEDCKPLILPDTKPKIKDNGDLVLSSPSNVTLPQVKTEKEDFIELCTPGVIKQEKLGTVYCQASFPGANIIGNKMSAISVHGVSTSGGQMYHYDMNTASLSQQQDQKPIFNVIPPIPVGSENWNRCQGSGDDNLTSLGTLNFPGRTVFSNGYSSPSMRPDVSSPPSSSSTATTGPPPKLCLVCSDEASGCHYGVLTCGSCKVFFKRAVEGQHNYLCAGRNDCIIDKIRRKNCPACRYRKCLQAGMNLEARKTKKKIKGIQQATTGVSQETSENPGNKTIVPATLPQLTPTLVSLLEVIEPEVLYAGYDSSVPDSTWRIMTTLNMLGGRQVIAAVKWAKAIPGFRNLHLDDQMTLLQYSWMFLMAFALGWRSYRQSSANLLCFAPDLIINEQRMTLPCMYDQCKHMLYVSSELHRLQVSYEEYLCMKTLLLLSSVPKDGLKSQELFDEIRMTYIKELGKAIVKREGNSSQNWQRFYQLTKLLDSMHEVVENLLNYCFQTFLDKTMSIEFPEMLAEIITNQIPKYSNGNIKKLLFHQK
# Chain of Cytochrome P450 3A4 (Homo sapiens) (P08684 whole entry, looked up): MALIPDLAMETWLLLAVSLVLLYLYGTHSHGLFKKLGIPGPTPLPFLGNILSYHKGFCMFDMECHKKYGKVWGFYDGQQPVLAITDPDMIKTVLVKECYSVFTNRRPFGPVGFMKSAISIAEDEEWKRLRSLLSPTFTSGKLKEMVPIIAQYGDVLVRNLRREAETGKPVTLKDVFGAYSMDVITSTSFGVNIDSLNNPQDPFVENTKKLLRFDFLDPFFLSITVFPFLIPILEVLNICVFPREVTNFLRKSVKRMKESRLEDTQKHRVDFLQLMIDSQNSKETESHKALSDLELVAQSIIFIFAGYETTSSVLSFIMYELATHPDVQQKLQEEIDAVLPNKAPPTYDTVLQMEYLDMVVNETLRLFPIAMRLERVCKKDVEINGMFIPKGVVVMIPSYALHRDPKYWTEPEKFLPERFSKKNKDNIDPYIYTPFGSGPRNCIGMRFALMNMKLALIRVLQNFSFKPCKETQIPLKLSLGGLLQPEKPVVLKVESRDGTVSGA
# Chain of Guanine nucleotide-binding protein G(i) subunit alpha-1 (Homo sapiens) (P63096 whole entry, looked up): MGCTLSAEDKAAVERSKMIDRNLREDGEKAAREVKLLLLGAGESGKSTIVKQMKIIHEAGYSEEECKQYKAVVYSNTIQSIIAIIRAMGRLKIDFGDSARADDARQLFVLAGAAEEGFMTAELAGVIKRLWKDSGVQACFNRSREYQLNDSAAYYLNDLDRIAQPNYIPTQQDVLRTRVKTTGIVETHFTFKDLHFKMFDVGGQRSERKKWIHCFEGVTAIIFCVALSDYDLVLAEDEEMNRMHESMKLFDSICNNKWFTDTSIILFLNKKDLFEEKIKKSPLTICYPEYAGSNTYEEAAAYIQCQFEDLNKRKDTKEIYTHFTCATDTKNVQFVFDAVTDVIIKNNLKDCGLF
# Chain of Cytochrome P450 1A2 (Homo sapiens) (P05177 whole entry, looked up): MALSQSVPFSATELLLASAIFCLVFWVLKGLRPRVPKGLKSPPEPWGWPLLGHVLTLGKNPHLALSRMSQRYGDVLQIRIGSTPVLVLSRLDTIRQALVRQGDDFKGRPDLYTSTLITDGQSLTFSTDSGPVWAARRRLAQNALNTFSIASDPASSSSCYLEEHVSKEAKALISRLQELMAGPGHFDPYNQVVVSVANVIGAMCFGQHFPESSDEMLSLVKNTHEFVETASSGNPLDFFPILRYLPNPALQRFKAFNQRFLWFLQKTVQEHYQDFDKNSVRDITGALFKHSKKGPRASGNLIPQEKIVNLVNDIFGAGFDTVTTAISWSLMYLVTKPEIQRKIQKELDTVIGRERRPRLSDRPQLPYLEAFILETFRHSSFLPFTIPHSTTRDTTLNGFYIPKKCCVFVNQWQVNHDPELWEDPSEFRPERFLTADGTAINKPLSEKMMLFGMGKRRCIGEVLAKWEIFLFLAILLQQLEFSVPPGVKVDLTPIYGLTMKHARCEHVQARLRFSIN
# Chain of Pyruvate kinase PKM (Homo sapiens) (P14618 whole entry, looked up): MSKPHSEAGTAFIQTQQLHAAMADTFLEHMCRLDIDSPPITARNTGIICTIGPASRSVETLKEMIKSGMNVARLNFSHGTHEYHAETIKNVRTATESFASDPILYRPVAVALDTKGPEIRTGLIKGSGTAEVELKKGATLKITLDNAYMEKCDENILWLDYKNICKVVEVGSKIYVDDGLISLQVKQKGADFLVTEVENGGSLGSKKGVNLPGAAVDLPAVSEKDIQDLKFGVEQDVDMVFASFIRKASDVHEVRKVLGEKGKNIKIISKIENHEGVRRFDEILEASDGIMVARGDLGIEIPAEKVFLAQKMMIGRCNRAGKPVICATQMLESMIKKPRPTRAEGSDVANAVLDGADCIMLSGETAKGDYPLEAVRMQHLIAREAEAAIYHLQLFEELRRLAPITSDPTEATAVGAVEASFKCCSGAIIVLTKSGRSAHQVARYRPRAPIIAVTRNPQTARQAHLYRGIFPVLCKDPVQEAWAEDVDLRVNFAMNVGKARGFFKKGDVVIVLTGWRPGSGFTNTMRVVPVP
# Chain of Alpha-galactosidase A (Homo sapiens) (P06280 whole entry, looked up): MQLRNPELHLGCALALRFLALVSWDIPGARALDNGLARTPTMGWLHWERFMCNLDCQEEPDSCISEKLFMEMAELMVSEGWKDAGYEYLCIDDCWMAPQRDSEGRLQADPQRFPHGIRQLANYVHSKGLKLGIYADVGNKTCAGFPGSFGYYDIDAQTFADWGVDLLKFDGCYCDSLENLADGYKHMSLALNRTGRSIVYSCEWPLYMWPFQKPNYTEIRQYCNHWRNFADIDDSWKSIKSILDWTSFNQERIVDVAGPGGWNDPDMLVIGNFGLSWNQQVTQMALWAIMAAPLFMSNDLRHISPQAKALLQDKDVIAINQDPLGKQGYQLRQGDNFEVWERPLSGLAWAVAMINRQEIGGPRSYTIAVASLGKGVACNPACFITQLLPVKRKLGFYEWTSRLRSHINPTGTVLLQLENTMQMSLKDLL
# Chain of Cytochrome P450 2C9 (Homo sapiens) (P11712 whole entry, looked up): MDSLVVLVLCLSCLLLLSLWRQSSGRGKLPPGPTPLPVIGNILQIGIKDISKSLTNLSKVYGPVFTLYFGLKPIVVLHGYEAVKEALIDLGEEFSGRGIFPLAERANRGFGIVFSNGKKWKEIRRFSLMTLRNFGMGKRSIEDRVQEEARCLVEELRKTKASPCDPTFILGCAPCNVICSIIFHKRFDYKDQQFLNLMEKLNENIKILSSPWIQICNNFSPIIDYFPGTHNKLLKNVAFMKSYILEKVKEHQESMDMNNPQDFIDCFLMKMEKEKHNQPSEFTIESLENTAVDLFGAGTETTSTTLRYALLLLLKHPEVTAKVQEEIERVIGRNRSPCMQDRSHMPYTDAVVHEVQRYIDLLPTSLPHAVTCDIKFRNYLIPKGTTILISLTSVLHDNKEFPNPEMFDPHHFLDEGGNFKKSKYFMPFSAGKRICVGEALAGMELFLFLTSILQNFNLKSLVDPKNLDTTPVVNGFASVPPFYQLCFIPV
smiles,measurement,setting,value
N[C@H](COP(=O)(O)O)C(=O)O,"activity change, negative = inhibition",[1]; [21],-5.61% [at 38 µM]
same,Potency,[2],inactive
same,"activity change, negative = inhibition",[3]; [21],1.24% [at 38 µM]
same,"activity, negative = inhibition",[4]; [21],20.2% [at 38 µM]
same,Potency,[5],> 46 µM
same,Potency,[6],> 46 µM
same,Potency,[7],inactive
same,Potency,[8],inactive
same,Potency,[9],inactive
same,Potency,[10],inactive
O=C(O)/C(=C\c1ccccc1)c1ccccc1,"activity change, negative = inhibition",[1]; [21],3.72%
same,Potency,[2],inactive
same,"activity change, negative = inhibition",[3]; [21],1.44%
same,"activity, negative = inhibition",[4]; [21],-0.514%
same,Potency,[5],> 46 µM
same,Potency,[6],> 9.22 µM
same,Potency,[11],inactive
same,Potency,[7],inactive
Cc1ccccc1N1CCN(S(=O)(=O)C[C@@]23CC[C@H](C[C@H]2NC(=O)[C@@H](N)CCS(C)(=O)=O)C3(C)C)CC1,"activity change, negative = inhibition",[1]; [21],28.6% [at 38 µM]
same,Potency,[2],inactive
same,"activity change, negative = inhibition",[3]; [21],14% [at 38 µM]
same,"activity, negative = inhibition",[4]; [21],-9.73% [at 38 µM]
same,Potency,[5],> 46 µM
same,Potency,[6],> 46 µM
same,Potency,[11],inactive
same,Potency,[7],inactive
same,outcome,[12],inactive
same,Potency,[13],inactive
same,Potency,[14],inactive
same,outcome,[15],inactive
same,Potency,[16],inactive
same,outcome,[17],inactive
same,outcome,[18],inactive
same,outcome,[19],inactive
same,Potency,[20],inactive
CC(=O)N1CCN(c2ccc(OC[C@@H]3CO[C@@](Cn4ccnc4)(c4ccc(Cl)cc4Cl)O3)cc2)CC1,"activity change, negative = inhibition",[1]; at 17.2 µM (top of the series),-18.1%
same,"activity change, negative = inhibition",[1]; at 38 µM (top of the series),-10.5%
same,"activity change, negative = inhibition",[3]; at 17.2 µM (top of the series),-5.42%
same,"activity change, negative = inhibition",[3]; at 38 µM (top of the series),-20.5%
same,"activity, negative = inhibition",[4]; at 17.2 µM (top of the series),-12.7%
same,"activity, negative = inhibition",[4]; at 38 µM (top of the series),-11.9%
same,Potency,[5],> 46 µM and > 20.6 µM
same,Potency,[6],> 46 µM and > 20.6 µM
same,Potency,[7],inactive
O=C1O/C(=C\Br)CC[C@@H]1c1cccc2ccccc12,"activity change, negative = inhibition",[1]; [21],-0.931% [at 38 µM]
same,Potency,[2],inactive
same,"activity change, negative = inhibition",[3]; [21],-0.824% [at 38 µM]
same,"activity, negative = inhibition",[4]; [21],4.17% [at 38 µM]
same,Potency,[5],> 46 µM
same,Potency,[6],> 46 µM
same,Potency,[11],inactive
same,Potency,[7],inactive
same,outcome,[12],inactive
same,Potency,[13],inactive
same,Potency,[16],inactive
same,outcome,[19],inactive
same,Potency,[20],inactive
O=C(C[n+]1ccc2ccccc2c1)c1ccc2ccc3ccccc3c2c1,"activity change, negative = inhibition",[1]; [21],0.901%
same,Potency,[2],2.51 µM (active)
same,"activity change, negative = inhibition",[3]; [21],-15.5%
same,"activity, negative = inhibition",[4]; [21],0.433%
same,Potency,[5],> 46 µM
same,Potency,[6],> 9.22 µM
same,Potency,[11],inactive
same,Potency,[7],inactive
CNC(=O)[C@@H]1O[C@@H](n2cnc3c(NCc4ccc(N)cc4)ncnc32)[C@@H](O)[C@H]1O,"activity change, negative = inhibition",[1]; [21],-7.83% [at 38 µM]
same,Potency,[2],inactive
same,"activity change, negative = inhibition",[3]; [21],4.77% [at 38 µM]
same,"activity, negative = inhibition",[4]; [21],-2.42% [at 38 µM]
same,Potency,[5],> 46 µM
same,Potency,[6],> 46 µM
same,Potency,[11],inactive
same,Potency,[7],inactive
same,outcome,[12],inactive
same,Potency,[13],inactive
same,Potency,[14],12.6 µM (active)
same,outcome,[15],inactive
same,Potency,[16],inactive
same,outcome,[18],inactive
same,Potency,[20],inactive
